Assay outcomes as filed in PubChem BioAssay.
NRP1-CendR mod: NRP-1/CendR interaction modulation; O14786; FAM-RPARPAR peptide binding to NRP-1, fluorescence polarization; inhibition, % at 25 µM; actives 0.85% (n = 360,000);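 active = inhibition or corrected inhibition above about 18%, plus a signal ratio from 0.5 to 1.5, limit read from the data, passing the limit was not always enough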
ADAM10 inh: ADAM10 inhibition, QFRET primary screen; recombinant ADAM10, EDANS/DABCYL FRET peptide cleavage, 3 h; inhibition, % at 7 µM; actives 0.62% (n = 370,000);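 active = inhibition above a per-campaign cutoff equal to the mean of compounds falling between control-based bounds plus 3 SD, cut at about 20% in these data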;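 also: 0% = DMSO wells while the 100% control is not disclosed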
APOBEC3G inh: APOBEC3G (human) deaminase inhibition | AID 493012 | actives 0.28% (n = 330,000) | recombinant A3G, ssDNA deamination FAM/TAMRA fluorescence | inhibition, % at 20 µM;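 active = inhibition of at least 40% at 20 µM, with no more than 30% in the related APOBEC3A deaminase screen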;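 also: plate controls were DMSO wells with A3G for no effect and wells lacking A3G enzyme for full effect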
ADAM17 inh: inhibitors of human ADAM17; P78536; recombinant ADAM17, EDANS/DABCYL FRET peptide cleavage; inhibition, % at 6.95 µM; actives 0.83% (n = 370,000); AID 720648;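 active = inhibition above the mean of compounds lying between control limits plus 3 SD, set per campaign, cut at about 8.5% in these data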;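 also: 0% = DMSO-only wells as the low control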
A3A deaminase: inhibitors of human APOBEC3A DNA deaminase | P31941 | recombinant A3A, FAM/TAMRA ssDNA deamination fluorescence | inhibition, % at 20 µM | actives 0.41% (n = 330,000) | AID 493011;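 active = at least 40% inhibition at 20 µM here, with at most 30% in a related deaminase screen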;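 also: plate controls were A3A with DMSO for no effect and wells lacking A3A enzyme for full effect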
An asterisk follows results filed as active. This is a sample that favours compounds with a hit; in the whole collection about 2.4% have one here.

c1nc(NCC2CC2)c2cc(-c3ccc4c(c3)OCO4)ccc2n1 was read as ADAM10 inh -149 and ADAM17 inh -61.
For O=C(CSc1nnc(SCc2cccc3ccccc23)s1)Nc1ccccc1-c1ccccc1 the results were ADAM10 inh -3 and ADAM17 inh -1.
Screening CCC(=O)OCC(=O)N=c1sccn1Cc1ccccc1Cl returned NRP1-CendR mod 26*, ADAM10 inh -8, APOBEC3G inh -9, ADAM17 inh -3 and A3A deaminase -1.
Screening CC1CN(C(=S)Nc2ccc(F)cc2F)CC(C)O1 (stereo not given) returned NRP1-CendR mod 26*, ADAM10 inh -3, APOBEC3G inh -4, ADAM17 inh 1 and A3A deaminase -2.
`Cc1ccc(S(=O)(=O)/C(C#N)=C/c2c(N3CCN(C)CC3)nc3ccccn3c2=O)cc1` gave NRP1-CendR mod -10, ADAM10 inh -28, APOBEC3G inh 13, ADAM17 inh -8 and A3A deaminase -1.
COc1ccc(-c2ccc(OC)c([C@H]3[C@H]4C=CC[C@@H](C)[C@@H]4C(=O)N3Cc3ccccc3)c2)cc1C was read as NRP1-CendR mod 29*, ADAM10 inh 2, APOBEC3G inh -5, ADAM17 inh -2 and A3A deaminase 0.
`CCCc1nc2ccc(Cl)cn2c1Cc1ccsc1` gave NRP1-CendR mod 28*, ADAM10 inh -21 and ADAM17 inh -10.
Cc1ccc(S(=O)(=O)NC(=NC2CCCCC2)c2ccc(Cl)cc2)cc1 was read as NRP1-CendR mod 21*, APOBEC3G inh -4 and A3A deaminase 1.
Screening O=C(Cn1ccc(NC(=O)OCc2ccccc2)nc1=O)NCCCn1ccnc1 returned NRP1-CendR mod 33*, ADAM10 inh 0, APOBEC3G inh -3, ADAM17 inh 1 and A3A deaminase -1.
`COC(=O)[C@]1(C#N)CC(=O)N(C)[C@@H]1c1ccccc1` gave ADAM10 inh 1 and ADAM17 inh 3.
Screening N#Cc1ccc(CSc2ccccn2)c(Cl)c1 returned NRP1-CendR mod 2, ADAM10 inh -10, APOBEC3G inh -5, ADAM17 inh -1 and A3A deaminase -3.
Screening CN(C(=O)Cn1c(=O)oc2ccccc21)C1CCCCC1 returned NRP1-CendR mod 20*, ADAM10 inh -4, APOBEC3G inh 0, ADAM17 inh 0 and A3A deaminase -1.
Screening CCOC(=O)N1CCN(C(=O)C[C@@H]2C[C@@]3(C(=O)OCC)CCCC=C3N(Cc3ccccc3)C2=O)CC1 returned NRP1-CendR mod 36*, ADAM10 inh 3 and ADAM17 inh -1.
Screening C#CCNC(=O)C[C@H]1C(=O)N(Cc2ccc(OC)cc2)C2=CCCC[C@@]21C(=O)OCC returned ADAM10 inh 2 and ADAM17 inh 1.
O=C(N/N=C/C1C(c2ccccc2)C1(Cl)Cl)c1cccc(Cl)c1 (stereo not given) was read as NRP1-CendR mod 25*, ADAM10 inh 5, APOBEC3G inh -5, ADAM17 inh 2 and A3A deaminase -1.
For N#Cc1c(-c2ccco2)nc(NCC2CCCO2)[nH]c1=O (stereo not given) the results were NRP1-CendR mod 27*, ADAM10 inh 4, APOBEC3G inh -5, ADAM17 inh -2 and A3A deaminase -3.
`Cc1cc(-c2n[nH]c(=S)n2N=Cc2c3ccccc3cc3ccccc23)n[nH]1` gave ADAM10 inh -35 and ADAM17 inh -8.
`Cc1nc2ccc(S(=O)(=O)NCC(=O)NCc3ccccc3Cl)cc2s1` gave ADAM10 inh 1 and ADAM17 inh 2.
CCN1C(=NCc2cccc(Cl)c2)N[C@@H](c2cccc(F)c2)C(C(=O)OC)=C1C was read as NRP1-CendR mod 18, ADAM10 inh -7, APOBEC3G inh 1, ADAM17 inh -5 and A3A deaminase 5.
`Cc1cnc(NC(=O)C(C)N2C(=O)C3CC=CCC3C2=O)s1` (stereo not given) gave NRP1-CendR mod 3, ADAM10 inh 0, APOBEC3G inh -7, ADAM17 inh 1 and A3A deaminase -2.
`O=C(NCCOC(=O)c1ccc(C(=O)OCCNC(=O)c2ccccc2)o1)c1ccccc1` gave NRP1-CendR mod -5, ADAM10 inh -4, APOBEC3G inh -2, ADAM17 inh -4 and A3A deaminase -1.
